The text below walks through data of PubChem BioAssay (EPA / NIEHS).

The target in test [1] is human Opioid Receptor Mu (Opiate Mu), OPRM1 (gene 4988) (UniProt P35372). Nature of the test: NVS_GPCR_hOpiate_mu: NovaScreen (NVS) G Protein-Coupled Receptor Assay for human Opioid Receptor Mu (Opiate Mu) (AID 2283290).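 Also: hits lower bound tracer signal versus DMSO meaning displacement of the ligand.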 An outline of the steps: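 CHO-derived receptor protein, cell-free; radioligand displacement, filtration + scintillation counting, read at 2.5 h. DMSO = negative control/baseline. Primary: 25 uM single conc, duplicate; secondary: concentration series.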
Chain of human Opioid Receptor Mu (Opiate Mu), OPRM1 (gene 4988) (P35372 whole entry, looked up): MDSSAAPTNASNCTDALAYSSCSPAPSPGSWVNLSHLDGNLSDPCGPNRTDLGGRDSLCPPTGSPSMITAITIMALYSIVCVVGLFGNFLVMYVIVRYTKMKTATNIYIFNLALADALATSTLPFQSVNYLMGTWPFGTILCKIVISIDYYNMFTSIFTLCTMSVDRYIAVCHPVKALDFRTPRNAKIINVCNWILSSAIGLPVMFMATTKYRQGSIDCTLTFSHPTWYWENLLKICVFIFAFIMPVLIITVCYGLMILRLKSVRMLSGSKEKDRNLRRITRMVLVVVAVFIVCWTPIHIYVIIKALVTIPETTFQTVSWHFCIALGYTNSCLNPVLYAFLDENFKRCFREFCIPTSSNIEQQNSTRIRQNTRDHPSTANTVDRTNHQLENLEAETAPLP

For test [2], the system named is rabbit Platelet Activating Factor Receptor (PAF), gene 100354046. Nature of the test: NVS_GPCR_rabPAF: NovaScreen (NVS) G Protein-Coupled Receptor Assay for rabbit Platelet Activating Factor Receptor (PAF) (AID 2283287). An outline of the steps: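 Rabbit platelet membrane preparation; radioligand displacement read by filter-based scintillation counting 1 h after dosing, loss of signal versus DMSO. Primary screen in duplicate at 25 uM, actives followed up in concentration series.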

Test [3] addresses rat Serotonin, 5-Hydroxytryptamine Receptor 1 (5HT1), Non-Selective Binding, Htr1a (gene 24473) (UniProt P19327). Nature of the test: NVS_GPCR_r5HT1_NonSelective: NovaScreen (NVS) G Protein-Coupled Receptor Assay for rat Serotonin, 5-Hydroxytryptamine Receptor 1 (5HT1), Non-Selective Binding (AID 2283286). An outline of the steps:
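Binding of a radioligand to rat cortex membranes is read by filtration and scintillation counting after 1 h. Compounds were screened at 25 uM in duplicate. Actives were then titrated to a top of 50 uM. DMSO is the baseline.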

The target in test [4] is rat Adrenergic, Alpha 1, Non-selective Receptor (Adra1), Adra1a (gene 29412) (UniProt P43140). Nature of the test: NVS_GPCR_rAdra1_NonSelective: NovaScreen (NVS) G Protein-Coupled Receptor Assay for rat Adrenergic, Alpha 1, Non-selective Receptor (Adra1) (AID 2283289). An outline of the steps: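 Chemicals first screened in duplicate at 25 uM, then actives tested in concentration series up to 50 uM. Binding measured as displacement of radioligand from rat forebrain membrane receptors, 1 h, filtration with scintillation readout; DMSO baseline.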

Test [5] relates to 5-hydroxytryptamine receptor 2C (pig). Nature of the test: NVS_GPCR_p5HT2C: NovaScreen (NVS) G Protein-Coupled Receptor Assay for pig Serotonin, 5-Hydroxytryptamine Receptor 2C (5HT2C) (AID 2283288). An outline of the steps:
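Radioligand displacement on membranes from pig choroid plexus, detected by filter scintillation counting after 1 h. Tested first at a single 25 uM in duplicate, then in concentration-response for actives; DMSO served as baseline.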

Test [6] has as its target Metabotropic glutamate receptor 1 (Rattus norvegicus) (UniProt P23385). Nature of the test: NVS_GPCR_rmMGluR1: NovaScreen (NVS) G Protein-Coupled Receptor Assay for rat Glutamate Metabotropic Receptor 1 (MGluR1) (AID 2283305). An outline of the steps: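 Binding to native receptor from rat cerebellum extract, measured as displacement of a radioligand (scintillation counting, filter separation) after 1 hour. Compounds tested at 25 uM in duplicate, then titrated to a 50 uM maximum.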

The target in test [7] is rat Adrenergic Receptor, Beta (Adrb), Non-selective Binding, Adrb1 (gene 24925) (UniProt P18090). Nature of the test: NVS_GPCR_rAdrb_NonSelective: NovaScreen (NVS) G Protein-Coupled Receptor Assay for rat Adrenergic Receptor, Beta (Adrb), Non-selective Binding (AID 2283298). An outline of the steps: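 Rat cortical membranes incubated 1 h with beta-adrenergic radioligand and test chemical; bound ligand measured by filtration and scintillation counting. Screen at 25 uM duplicate, then concentration series with 50 uM maximum; loss of signal versus DMSO.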
Chain of rat Adrenergic Receptor, Beta (Adrb), Non-selective Binding, Adrb1 (gene 24925) (P18090 whole entry, looked up): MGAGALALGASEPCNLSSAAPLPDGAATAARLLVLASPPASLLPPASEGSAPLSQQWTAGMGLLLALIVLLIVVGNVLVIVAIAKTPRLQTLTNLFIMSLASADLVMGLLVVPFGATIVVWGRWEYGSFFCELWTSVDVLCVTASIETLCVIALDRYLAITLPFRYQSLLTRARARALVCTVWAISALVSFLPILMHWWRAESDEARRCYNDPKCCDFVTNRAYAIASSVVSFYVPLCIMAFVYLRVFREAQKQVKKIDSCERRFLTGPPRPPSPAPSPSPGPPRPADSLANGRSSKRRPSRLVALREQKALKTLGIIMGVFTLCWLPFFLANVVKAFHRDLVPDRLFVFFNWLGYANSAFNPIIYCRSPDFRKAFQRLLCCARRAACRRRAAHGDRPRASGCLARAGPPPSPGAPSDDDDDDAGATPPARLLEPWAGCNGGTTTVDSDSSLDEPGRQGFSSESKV

The target of test [8] is rat Gamma-Aminobutyric Acid Type B Receptor (GABBR), Gabbr1 (gene 81657) (UniProt Q9Z0U4). Nature of the test: NVS_GPCR_rGABBR: NovaScreen (NVS) G Protein-Coupled Receptor Assay for rat Gamma-Aminobutyric Acid Type B Receptor (GABBR) (AID 2283301). An outline of the steps: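 Rat cortical membrane preparation, competitive radioligand binding for 1 h with filtration and scintillation readout. Actives from duplicate single-point 25 uM screening proceeded to concentration series with 50 uM top concentration.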

In test [9] the target is rat Histamine Receptor (H3), Hrh3 (gene 85268) (UniProt Q9QYN8). Nature of the test: NVS_GPCR_rH3: NovaScreen (NVS) G Protein-Coupled Receptor Assay for rat Histamine Receptor (H3) (AID 2283303). An outline of the steps: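 Filter-binding radioligand competition on rat forebrain membranes, 1 h incubation; compounds screened at 25 µM in duplicate and followed in concentration series to 50 µM, loss of bound signal vs DMSO.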

In test [10] the target is guinea pig Serotonin, 5-Hydroxytryptamine Receptor 4 (5HT4), HTR4 (gene 100135548) (UniProt O70528). Nature of the test: NVS_GPCR_g5HT4: NovaScreen (NVS) G Protein-Coupled Receptor Assay for guinea pig Serotonin, 5-Hydroxytryptamine Receptor 4 (5HT4) (AID 2283294). An outline of the steps: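 Compounds first screened in duplicate at 25 uM, actives followed up in concentration series. Binding measured as displacement of specific radioligand from guinea pig striatal membranes, 1 h, filter-based scintillation read-out versus DMSO baseline.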
Chain of guinea pig Serotonin, 5-Hydroxytryptamine Receptor 4 (5HT4), HTR4 (gene 100135548) (O70528 whole entry, looked up): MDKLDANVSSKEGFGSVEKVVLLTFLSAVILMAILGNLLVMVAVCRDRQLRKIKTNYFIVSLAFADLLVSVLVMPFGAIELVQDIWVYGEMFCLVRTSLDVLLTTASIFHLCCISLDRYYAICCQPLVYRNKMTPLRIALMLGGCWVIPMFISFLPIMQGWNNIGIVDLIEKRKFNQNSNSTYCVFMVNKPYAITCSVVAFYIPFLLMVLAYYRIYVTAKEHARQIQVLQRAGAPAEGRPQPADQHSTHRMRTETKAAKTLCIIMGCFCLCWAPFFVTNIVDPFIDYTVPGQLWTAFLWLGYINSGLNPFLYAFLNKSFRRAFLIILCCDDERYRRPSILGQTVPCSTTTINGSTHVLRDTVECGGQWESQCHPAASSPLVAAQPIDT

Test [11] has as its target rat Adrenergic, Alpha 1A Receptor (Adra1A), Adra1a (gene 29412) (UniProt P43140). Nature of the test: NVS_GPCR_rAdra1A: NovaScreen (NVS) G Protein-Coupled Receptor Assay for rat Adrenergic, Alpha 1A Receptor (Adra1A) (AID 2283296). An outline of the steps: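 Filter radiodetection after 1 h competitive binding on CEC-pretreated rat cortical membranes. Duplicate single-point screening at 25 uM; active chemicals retested across concentration series.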

Test [12] has as its target Adra2b (gene 24174) (UniProt P19328). Nature of the test: NVS_GPCR_rmAdra2B: NovaScreen (NVS) G Protein-Coupled Receptor Assay for hybird cells Adrenergic, Alpha 2B Receptor (Adra2B) (AID 2283306). An outline of the steps: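 Compounds screened first at 25 uM in duplicate, with actives followed up in concentration-response; specific radioligand displacement from hybrid neuroglioma/blastoma cell membrane preparations measured by filter scintillation counting after 1 h, normalized to DMSO.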

The target of test [13] is rat Neurokinin-1 Receptor (NK1), Tacr1 (gene 24807) (UniProt P14600). Nature of the test: NVS_GPCR_rNK1: NovaScreen (NVS) G Protein-Coupled Receptor Assay for rat Neurokinin-1 Receptor (NK1) (AID 2283309). An outline of the steps: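 Competitive radioligand binding to NK1 in rat submaxillary membranes, 1 h incubation, filtration and scintillation read-out. Compounds first screened at 25 uM in duplicate, then concentration-response for actives; signal loss relative to DMSO.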
Chain of rat Neurokinin-1 Receptor (NK1), Tacr1 (gene 24807) (P14600 whole entry, looked up): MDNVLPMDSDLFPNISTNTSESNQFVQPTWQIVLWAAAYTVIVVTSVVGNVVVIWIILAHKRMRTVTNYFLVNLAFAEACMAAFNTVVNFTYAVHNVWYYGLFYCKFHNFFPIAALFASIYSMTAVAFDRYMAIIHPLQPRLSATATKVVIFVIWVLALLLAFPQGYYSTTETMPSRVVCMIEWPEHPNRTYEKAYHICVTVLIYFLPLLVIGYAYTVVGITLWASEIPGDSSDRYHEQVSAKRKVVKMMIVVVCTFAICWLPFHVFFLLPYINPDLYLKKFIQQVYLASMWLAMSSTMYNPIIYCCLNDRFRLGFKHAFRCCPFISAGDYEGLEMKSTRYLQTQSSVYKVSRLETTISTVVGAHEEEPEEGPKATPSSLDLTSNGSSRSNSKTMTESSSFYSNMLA

The target in test [14] is human Thromboxane A2 Receptor (TXA2), TBXA2R (gene 6915) (UniProt P21731). Nature of the test: NVS_GPCR_hTXA2: NovaScreen (NVS) G Protein-Coupled Receptor Assay for human Thromboxane A2 Receptor (TXA2) (AID 2283282).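 Also: actives reduce bound radioligand signal relative to DMSO baseline.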 An outline of the steps:
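Filter scintillation counting of bound radioligand, human platelet protein, 1 h exposure. Single-concentration duplicates (25 uM) first, concentration-response follow-up for actives. Binding loss scored against DMSO baseline.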

The target in test [15] is mouse Cholecystokinin, CCK2 Receptor (CCKB), Cckbr (gene 12426) (UniProt P56481). Nature of the test: NVS_GPCR_mCKKBCentral: NovaScreen (NVS) G Protein-Coupled Receptor Assay for mouse Cholecystokinin, CCK2 Receptor (CCKB) (AID 2283293). An outline of the steps: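 Mouse forebrain membrane preparation incubated 2 h with chemical and radioligand; bound radioactivity counted after filtration. Single-concentration duplicate screen at 25 uM, then concentration series to 50 uM max for hits, DMSO as baseline.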
Chain of mouse Cholecystokinin, CCK2 Receptor (CCKB), Cckbr (gene 12426) (P56481 whole entry, looked up): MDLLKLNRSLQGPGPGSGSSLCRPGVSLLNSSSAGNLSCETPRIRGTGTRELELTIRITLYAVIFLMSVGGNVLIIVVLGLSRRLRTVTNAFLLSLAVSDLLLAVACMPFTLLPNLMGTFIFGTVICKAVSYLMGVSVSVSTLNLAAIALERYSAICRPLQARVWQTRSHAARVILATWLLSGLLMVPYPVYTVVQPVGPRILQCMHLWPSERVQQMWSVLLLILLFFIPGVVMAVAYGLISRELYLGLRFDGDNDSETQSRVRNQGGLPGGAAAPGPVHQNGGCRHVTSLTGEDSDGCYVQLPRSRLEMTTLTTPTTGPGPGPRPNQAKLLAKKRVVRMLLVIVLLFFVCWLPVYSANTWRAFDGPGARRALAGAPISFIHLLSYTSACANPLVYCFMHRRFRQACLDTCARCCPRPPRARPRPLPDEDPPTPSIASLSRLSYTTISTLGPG

Test [16] concerns the target rat Adrenergic Receptor, Alpha 2 (Adra2), Non-selective Binding, Adra2a (gene 25083) (UniProt P22909). Nature of the test: NVS_GPCR_rAdra2_NonSelective: NovaScreen (NVS) G Protein-Coupled Receptor Assay for rat Adrenergic Receptor, Alpha 2 (Adra2), Non-selective Binding (AID 2283299). An outline of the steps: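 Filter-based scintillation counting of radioligand binding to rat cortical membrane receptors, measured 1.25 hours post-dosing; loss of signal versus DMSO indicates displacement. Initial single-concentration duplicate at 25 uM, then concentration series.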

One may read the AC50 as the concentration giving half of the maximal activity seen.

Several values for one entry are separate records, joined by “and”; a condition that tells them apart may be missing. Equal values may be shown once. Records with an inconclusive call do not appear. Where a structure was tested more than once in an assay, its records may differ in their call. Activity calls are given as the source filed them. The calls were made as follows: active = hit-call score of the fitted dose curve at least 0.9, where 1 is the maximum; inconclusive = response in the unintended direction; inactive = score below 0.9.

Chain of human Thromboxane A2 Receptor (TXA2), TBXA2R (gene 6915) (P21731 whole entry, looked up): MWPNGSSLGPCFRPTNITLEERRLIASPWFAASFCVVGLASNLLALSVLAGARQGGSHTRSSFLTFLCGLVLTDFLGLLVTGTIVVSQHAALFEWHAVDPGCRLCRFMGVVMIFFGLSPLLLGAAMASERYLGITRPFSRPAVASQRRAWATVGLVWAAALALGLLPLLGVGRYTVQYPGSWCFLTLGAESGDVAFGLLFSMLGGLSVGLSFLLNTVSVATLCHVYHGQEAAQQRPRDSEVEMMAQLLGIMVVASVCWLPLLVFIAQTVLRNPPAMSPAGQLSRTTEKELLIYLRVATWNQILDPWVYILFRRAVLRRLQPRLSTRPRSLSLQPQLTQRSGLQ
Chain of Adra2b (gene 24174) (P19328 whole entry, looked up): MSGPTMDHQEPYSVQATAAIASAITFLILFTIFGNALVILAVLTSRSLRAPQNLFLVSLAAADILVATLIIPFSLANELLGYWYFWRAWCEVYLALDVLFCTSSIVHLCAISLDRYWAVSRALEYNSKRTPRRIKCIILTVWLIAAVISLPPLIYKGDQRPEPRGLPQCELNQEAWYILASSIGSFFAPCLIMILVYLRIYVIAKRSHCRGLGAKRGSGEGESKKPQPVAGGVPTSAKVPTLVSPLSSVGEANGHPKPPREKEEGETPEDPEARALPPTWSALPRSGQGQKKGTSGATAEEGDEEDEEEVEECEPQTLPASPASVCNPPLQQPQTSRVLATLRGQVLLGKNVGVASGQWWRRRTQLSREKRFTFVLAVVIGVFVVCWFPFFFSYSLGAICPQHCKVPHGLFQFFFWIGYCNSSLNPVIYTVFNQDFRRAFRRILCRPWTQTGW
Chain of Metabotropic glutamate receptor 1 (Rattus norvegicus) (P23385 whole entry, looked up): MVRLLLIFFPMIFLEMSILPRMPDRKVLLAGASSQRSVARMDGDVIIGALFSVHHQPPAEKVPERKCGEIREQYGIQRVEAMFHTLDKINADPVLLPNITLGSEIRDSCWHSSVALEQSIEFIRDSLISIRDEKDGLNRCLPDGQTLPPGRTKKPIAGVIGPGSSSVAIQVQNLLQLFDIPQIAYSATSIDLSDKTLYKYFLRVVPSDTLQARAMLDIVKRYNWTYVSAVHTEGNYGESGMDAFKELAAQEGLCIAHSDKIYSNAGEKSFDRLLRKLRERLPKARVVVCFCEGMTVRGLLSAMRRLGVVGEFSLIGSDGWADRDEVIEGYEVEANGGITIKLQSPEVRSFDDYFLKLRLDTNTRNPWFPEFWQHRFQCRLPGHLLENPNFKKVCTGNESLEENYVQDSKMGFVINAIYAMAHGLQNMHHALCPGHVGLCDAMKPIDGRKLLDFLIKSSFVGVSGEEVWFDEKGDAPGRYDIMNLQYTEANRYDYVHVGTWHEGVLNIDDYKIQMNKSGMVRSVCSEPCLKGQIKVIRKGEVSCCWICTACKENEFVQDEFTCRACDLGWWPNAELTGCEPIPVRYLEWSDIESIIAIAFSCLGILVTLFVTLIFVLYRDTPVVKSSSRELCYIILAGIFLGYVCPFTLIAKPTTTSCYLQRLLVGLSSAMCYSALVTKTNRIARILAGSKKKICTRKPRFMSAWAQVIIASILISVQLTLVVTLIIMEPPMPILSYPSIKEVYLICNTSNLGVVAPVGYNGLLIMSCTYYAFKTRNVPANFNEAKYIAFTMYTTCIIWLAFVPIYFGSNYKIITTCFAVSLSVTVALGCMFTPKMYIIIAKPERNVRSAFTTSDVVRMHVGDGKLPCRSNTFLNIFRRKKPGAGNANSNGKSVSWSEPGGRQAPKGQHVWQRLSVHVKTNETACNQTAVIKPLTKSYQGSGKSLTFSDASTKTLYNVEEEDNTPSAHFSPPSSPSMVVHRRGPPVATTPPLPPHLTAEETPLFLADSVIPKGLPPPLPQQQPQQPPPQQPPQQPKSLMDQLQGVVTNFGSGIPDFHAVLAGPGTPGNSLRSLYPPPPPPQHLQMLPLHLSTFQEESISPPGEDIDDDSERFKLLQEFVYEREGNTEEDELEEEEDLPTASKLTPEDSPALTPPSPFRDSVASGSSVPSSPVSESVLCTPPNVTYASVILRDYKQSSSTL
Chain of rat Serotonin, 5-Hydroxytryptamine Receptor 1 (5HT1), Non-Selective Binding, Htr1a (gene 24473) (P19327 whole entry, looked up): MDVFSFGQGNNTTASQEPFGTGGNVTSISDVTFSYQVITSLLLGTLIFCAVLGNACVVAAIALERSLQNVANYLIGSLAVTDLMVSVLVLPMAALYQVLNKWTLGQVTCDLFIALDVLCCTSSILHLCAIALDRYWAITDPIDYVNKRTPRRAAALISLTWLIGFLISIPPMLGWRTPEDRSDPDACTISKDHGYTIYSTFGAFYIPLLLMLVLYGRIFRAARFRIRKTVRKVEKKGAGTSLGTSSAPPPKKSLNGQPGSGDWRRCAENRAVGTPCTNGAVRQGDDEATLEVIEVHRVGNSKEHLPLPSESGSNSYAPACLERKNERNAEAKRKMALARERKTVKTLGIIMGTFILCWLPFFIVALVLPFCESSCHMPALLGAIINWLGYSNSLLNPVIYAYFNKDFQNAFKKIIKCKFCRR
Chain of rat Adrenergic Receptor, Alpha 2 (Adra2), Non-selective Binding, Adra2a (gene 25083) (P22909 whole entry, looked up): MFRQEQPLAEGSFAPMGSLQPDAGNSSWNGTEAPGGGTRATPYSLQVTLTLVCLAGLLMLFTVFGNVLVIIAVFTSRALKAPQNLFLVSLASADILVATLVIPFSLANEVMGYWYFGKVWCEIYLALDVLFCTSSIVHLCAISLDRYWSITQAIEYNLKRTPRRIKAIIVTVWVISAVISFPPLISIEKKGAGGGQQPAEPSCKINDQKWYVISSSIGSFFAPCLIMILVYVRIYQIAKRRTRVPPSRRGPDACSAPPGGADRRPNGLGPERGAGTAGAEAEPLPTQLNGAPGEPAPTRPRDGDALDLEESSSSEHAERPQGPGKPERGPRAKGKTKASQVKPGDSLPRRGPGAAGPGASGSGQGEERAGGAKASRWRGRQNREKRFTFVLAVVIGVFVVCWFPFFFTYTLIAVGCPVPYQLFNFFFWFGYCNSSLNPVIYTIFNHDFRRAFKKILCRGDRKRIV

Take `CCC(C)OC(=O)N1CCCCC1CCO` (stereo not drawn): in [1], the molecule was called inactive.
As for `CCCCCOC(=O)COc1cc(N2C(=O)C3=C(CCCC3)C2=O)c(F)cc1Cl`, the molecule was classed as inactive in test [1].
Regarding `CCC(O)=C1C(=O)CC(C(=O)O)CC1=O` (stereo not drawn), the result in [2] was inactive.
Take `COC(=O)CSc1cc(N=c2sc(=O)n3n2CCCC3)c(F)cc1Cl`: the outcome in test [3] and in test [4] was inactive.
Consider `O=C(c1ccc(O)cc1O)c1ccc(O)cc1O`, for which the AC50 in test [5] was 17.4 µM (active). For the same molecule, the result in [6] was inactive.
As for `CC(C)(C)[C@@H](O)[C@@H](Cc1ccc(Cl)cc1)n1cncn1`, in test [2], the outcome was inactive.
`CCOC(=O)[C@H](C)Oc1ccc(Oc2nc3ccc(Cl)cc3o2)cc1`: in test [7], the molecule was classed as inactive.
In the case of `CC(C)CCCCCCc1ccc(O)cc1`, the AC50 in test [1] is 15.8 µM (active).
For `COC(=O)c1ccccc1S(=O)(=O)NC(=O)Nc1nc(OC(F)F)cc(OC(F)F)n1`, in test [8], the molecule was classed as inactive.
For the molecule `CCCOC(=O)NCCCN(C)C`, in test [9], the AC50 is 18.1 µM (active).
As for `C=CCOC(Cn1ccnc1)c1ccc(Cl)cc1Cl` (stereo not drawn), the AC50 in test [1] was 11.2 µM (active); in test [10], 5.39 µM (active); in test [11], 17.3 µM (active); in [12] it was 6.96 µM (active); in test [13], 37.8 µM (active).
As to `C#C[C@]1(O)CC[C@H]2[C@@H]3CCC4=CC(=O)CC[C@@H]4[C@H]3CC[C@@]21CC`, the call in test [13] was inactive.
Regarding `CCCCOCCOCCOCc1cc2c(cc1CCC)OCO2`, the call in test [6] was inactive.
As to `CC(C)(c1ccc(O)cc1)c1ccc(O)cc1`, the AC50 in [14] is 10.3 µM (active) and 5.04 µM (active); in test [5], 18.6 µM (active) and 19 µM (active); in [1], 15.3 µM (active) [middle of 4 runs]; in test [15], 31.2 µM (active) and 19.2 µM (active) and 16.3 µM (active); in test [10], 10.4 µM (active) and 24.2 µM (active) and 15.1 µM (active). Besides, the outcome in test [14], in test [1], in [16] and in [12] was inactive.
